Assay outcomes from PubChem.
Shown are actives, neighbours in structure and some others; about 18% of the full set was active somewhere.
IL-1B inflam inh: qHTS for Inhibitors of Inflammasome Signaling: IL-1-beta AlphaLISA Primary Screen; activity change, % at 57.5 µM; 360,000 tested, 4.7% active; THP-1 LPS/ATP IL-1B secretion, AlphaLISA, 16 h; active compounds read low; in the data active = activity change below about -50%; inconclusive = mostly about -30% to -49%; note: % is set by controls: 0 for no effect and ±100 for the full control effect
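Secreted IL-1B measured by AlphaLISA bead assay after 16 h compound exposure of THP-1 cells; compounds (final up to 57.5 uM) added 1 h before LPS (250 ng/mL) and ATP (1.25 mM) stimulation; lower signal means less secretion.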
TDP1 cell CPT: qHTS for Inhibitors of human tyrosyl-DNA phosphodiesterase 1 (TDP1): qHTS in cells in presence of CPT; chicken DT40 Tdp1-/-;hTDP1 cells + 20 nM CPT, ATP luminescence, 48 h; Potency, µM (top dose mostly 46.2 µM), inactives show top-dose activity change, negative = growth inhibition, usual class: inhibitors; 420,000 tested, 12% active; AID 686979, 2013; note: potency is the fitted concentration of half-maximal effect; % is set by controls: 0 for no effect and ±100 for the full control effect; nearly all actives have a fitted effect of over 55% in size
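Cell growth measured by CellTiter-Glo luminescence after a minimum 48 h, 37 C compound exposure with 20 nM CPT in Tdp1-knockout DT40 cells stably expressing hTDP1, seeded 400/well; qHTS titration format.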
HepG2 tox: qHTS for Inhibitors of TGF-b: Cytotox Counterscreen; HepG2 CAGA-GFP viability, ATP luminescence, 18 h; Potency, µM (series often up to 46.1 µM), without a hit: at the top dose activity change, negative = cytotoxicity, most hits filed as cytotoxic; 410,000 tested, 0.76% active; note: potency is the fitted concentration of half-maximal effect
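CellTiter-Glo luminescence gave cytotoxicity after 18 hours at 37 degrees C. The cells were HepG2 CAGA-GFP in 1% FBS DMEM, stimulated with 500 pg/mL TGF-beta after compound addition. %Activity was normalised to no-cell wells (complete cell-killing) and DMSO (no toxicity), and curves were fitted and classified.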
TGFb inhibitor: qHTS for Inhibitors of TGF-b | AID 588855, 2011 | 410,000 tested, 1.2% active | HepG2 CAGA-GFP TGF-b/SMAD3 reporter, GFP fluorescence, 18 h; TGF-beta stimulated, 500 pg/mL final | Potency, µM (series often up to 46.1 µM), for inactives: top-dose activity, negative = inhibition, usual class: inhibitors; note: potency is the fitted concentration of half-maximal effect; % is set by controls: 0 for no effect and ±100 for the full control effect; nearly all actives have a fitted effect of over 65% in size
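Inhibition of TGF-beta-driven CAGA-GFP reporter expression in HEPG2 cells is measured by cellular GFP fluorescence after 18 h stimulation with 500 pg/mL recombinant TGF-beta in 1% FBS medium at 37 degrees C.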
DT40 TDP1 no CPT: qHTS for Inhibitors of human tyrosyl-DNA phosphodiesterase 1 (TDP1): qHTS in cells in absence of CPT; DT40 Tdp1-/- hTDP1 cells, no CPT, ATP luminescence, 48 h; Potency, µM (doses to about 46.2 µM), for inactives: top-dose activity change, negative = growth inhibition, actives largely listed as inhibitors; 420,000 tested, 15% active; note: potency is the fitted concentration of half-maximal effect; % is set by controls: 0 for no effect and ±100 for the full control effect; nearly all actives have a fitted effect of over 55% in size
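Chicken DT40 Tdp1-/- cells complemented with human TDP1, screened without camptothecin (DMSO vehicle only), 400 cells/well. Compounds pin-transferred, cells incubated at 37 °C for at least 48 hr. Growth read as ATP-dependent luminescence (CellTiter-Glo, 30 min at RT).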
TDP1 inh: qHTS Assay for Inhibitors of Tyrosyl-DNA Phosphodiesterase (TDP1). Tyrosyl-DNA phosphodiesterase 1 (Homo sapiens), Q9NUW8. recombinant TDP1, AlphaScreen DNA substrate cleavage. Potency, µM (series often up to 130 µM), inactives show at the top dose activity change, negative = inhibition, most hits filed as inhibitors. 350,000 tested, 0.28% active; note: potency is the fitted concentration of half-maximal effect; % is set by controls: 0 for no effect and ±100 for the full control effect; nearly all actives have a fitted effect of over 40% in size
Target sequence (Q9NUW8 whole entry, looked up): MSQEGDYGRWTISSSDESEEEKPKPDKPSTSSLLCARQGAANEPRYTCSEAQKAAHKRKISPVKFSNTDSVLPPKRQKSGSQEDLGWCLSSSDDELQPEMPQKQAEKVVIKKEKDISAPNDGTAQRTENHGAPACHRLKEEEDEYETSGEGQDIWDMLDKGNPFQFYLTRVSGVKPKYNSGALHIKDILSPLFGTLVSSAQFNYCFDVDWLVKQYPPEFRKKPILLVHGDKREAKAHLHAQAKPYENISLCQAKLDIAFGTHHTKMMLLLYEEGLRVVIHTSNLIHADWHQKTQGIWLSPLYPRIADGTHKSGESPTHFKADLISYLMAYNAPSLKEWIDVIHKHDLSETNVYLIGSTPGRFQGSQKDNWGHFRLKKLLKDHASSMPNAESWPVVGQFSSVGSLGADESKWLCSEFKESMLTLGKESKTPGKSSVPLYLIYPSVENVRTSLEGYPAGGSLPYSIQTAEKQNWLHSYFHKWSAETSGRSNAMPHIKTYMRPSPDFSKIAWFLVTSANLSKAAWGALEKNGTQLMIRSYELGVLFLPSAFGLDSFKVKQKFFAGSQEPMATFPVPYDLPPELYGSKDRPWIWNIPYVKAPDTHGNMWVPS
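Compounds were preincubated with Tdp1 (1 nM final) for 15 min at room temperature before substrate (15 nM final) started a 5 min reaction; beads (10 ug/ml final) were then added for 10 min before AlphaScreen detection.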
Starred values were filed as active, the others as inactive; u = inconclusive; x = no result shown; [ ] = dose if it differs, or a comment. Unless noted, calls come from the whole dose curve; as a rule, active = well fitted curve in the direction sought with a large enough effect; inconclusive = small, poorly fitted or top-dose-only effect, or another doubt; inactive = no such curve, though single readings can be large; an effect the other way counts as inactive or inconclusive.

SMILES | IL-1B inflam inh | TDP1 cell CPT | HepG2 tox | TGFb inhibitor | DT40 TDP1 no CPT | TDP1 inh
CC(C)Oc1ccc(Br)cc1/C=N\NC(N)=S | -27 | u | -18% | u | 16µM* | -1%
COc1ccc(-c2nc3n(n2)C(c2ccccc2Cl)C(C(N)=O)=C(C)N3)cc1 (stereo not given) | 17 | 9% | 0% | 2% | 20% | 2%
C/C(=N\NC(=O)C(O)(c1ccccc1)c1ccccc1)c1ccc(C)o1 | 7 | u | -11% | 3% | 18µM* | 4%
Cc1cc(=O)oc2cc(O)cc(OCc3ccccc3)c12 | 38 | u | -63% | u | 16µM* | x
COc1cccc(C2(CC(=O)N3CCCCC3CO)CC(=O)N(C)C2=O)c1 (stereo not given) | x | 9%[9.04 µM] | x | x | -8% | x
Cc1c(Cl)cccc1NC(=O)C(C)n1nnc2sc3c(c2c1=O)CCCC3 (stereo not given) | x | u | -5% | -13% | -18% | 5%
CC1CN=C(N(C(=O)Nc2ccccc2)C(C)c2ccccc2)S1 (stereo not given) | -19 | -13% | -15% | -4% | -26% | x
O=C(NCc1cccc(C(F)(F)F)c1)c1ccc2c(c1)OCO2 | 3 | 20% | 5% | 0% | 0% | 1%
COc1ccc2oc(=O)c(-c3nnc(NCc4ccco4)s3)cc2c1 | -27 | 5.8µM* | -18% | 6% | 3.7µM* | -7%
O=C(Nc1cccc(-c2nnc(-c3ccccc3)o2)c1)C1CC1 | u | u | 5% | 4% | u | -5%
O=C(N[C@@H]1CCC(=O)N(CC[C@H](Sc2ccccc2)c2ccccc2)CC1)OCc1ccccc1 | u | u | -10% | u | 23µM* | x
O=C(NCC1CCOCC1)C1CCC(=O)N(Cc2cccc(C(F)(F)F)c2)C1 (stereo not given) | 2 | -4% | -7% | -2% | 22% | 3%
O=C(Cc1ccccc1)N(Cc1cccnc1)c1nc2c(F)cc(F)cc2s1 | x | u | -39% | -18% | u | 3%
CCOC(=O)c1c(NC(=O)Cc2cccs2)sc(C(=O)NC2CCCC2)c1C | 8 | 1% | 0% | -18% | -20% | 3%
COc1ccc(-c2nnc(SCC(=O)NCC3CCCO3)n2C)cc1 (stereo not given) | 13 | -30% | -14% | -20% | -7% | 6%
Cc1ccc(C)c2[nH]c(=O)c(CN(CCN3CCCC3)C(=O)Nc3ccc(F)cc3)cc12 | u | u | -24% | u | 15µM* | 1%
COc1ccc(-n2nc(C(=O)NCC(=O)NCCCN3CC(C)CC(C)C3)c3ccccc3c2=O)cc1Cl (stereo not given) | -71* | -12% | -30% | -25% | u | 2%
CCc1cc2c(-c3ccccc3)cc(=O)oc2cc1OC(C)C(=O)NCC1CCC(C(=O)O)CC1 (stereo not given) | 21 | u | 2% | 5% | u | x
OCC(O)CS (stereo not given) | x | -17% | x | x | 3% | 0%
